In ChEMBL document CHEMBL1961873, “Compounds: GSK PKIS; Assays: Nanosyn kinase panel” (2012):

How the values were obtained:
[1] = molecular target: Platelet-derived growth factor receptor beta (Homo sapiens) (UniProt P09619); settings: at 1 µM;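 note: each value is a mean percent inhibition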
[2] = molecular target: Tyrosine-protein kinase FRK (Homo sapiens) (UniProt P42685); settings: at 0.1 µM
[3] = molecular target: Tyrosine-protein kinase FRK (Homo sapiens) (UniProt P42685); settings: at 1 µM
[4] = molecular target: Protein-tyrosine kinase 2-beta (Homo sapiens) (UniProt Q14289); settings: at 0.1 µM
[5] = molecular target: Protein-tyrosine kinase 2-beta (Homo sapiens) (UniProt Q14289); settings: at 1 µM
[6] = molecular target: Proto-oncogene tyrosine-protein kinase receptor Ret (Homo sapiens) (UniProt P07949); settings: at 0.1 µM
[7] = molecular target: Proto-oncogene tyrosine-protein kinase receptor Ret (Homo sapiens) (UniProt P07949); settings: at 1 µM
[8] = tested on: Proto-oncogene tyrosine-protein kinase receptor Ret (Homo sapiens), P07949 [V804L]; settings: at 0.1 µM
[9] = tested on: Proto-oncogene tyrosine-protein kinase receptor Ret (Homo sapiens), P07949 [V804L]; settings: at 1 µM
[10] = tested on: Proto-oncogene tyrosine-protein kinase receptor Ret (Homo sapiens), P07949 [Y791F]; settings: at 0.1 µM
Chain of Proto-oncogene tyrosine-protein kinase receptor Ret (Homo sapiens), P07949 [Y791F] (P07949 whole entry Y791F): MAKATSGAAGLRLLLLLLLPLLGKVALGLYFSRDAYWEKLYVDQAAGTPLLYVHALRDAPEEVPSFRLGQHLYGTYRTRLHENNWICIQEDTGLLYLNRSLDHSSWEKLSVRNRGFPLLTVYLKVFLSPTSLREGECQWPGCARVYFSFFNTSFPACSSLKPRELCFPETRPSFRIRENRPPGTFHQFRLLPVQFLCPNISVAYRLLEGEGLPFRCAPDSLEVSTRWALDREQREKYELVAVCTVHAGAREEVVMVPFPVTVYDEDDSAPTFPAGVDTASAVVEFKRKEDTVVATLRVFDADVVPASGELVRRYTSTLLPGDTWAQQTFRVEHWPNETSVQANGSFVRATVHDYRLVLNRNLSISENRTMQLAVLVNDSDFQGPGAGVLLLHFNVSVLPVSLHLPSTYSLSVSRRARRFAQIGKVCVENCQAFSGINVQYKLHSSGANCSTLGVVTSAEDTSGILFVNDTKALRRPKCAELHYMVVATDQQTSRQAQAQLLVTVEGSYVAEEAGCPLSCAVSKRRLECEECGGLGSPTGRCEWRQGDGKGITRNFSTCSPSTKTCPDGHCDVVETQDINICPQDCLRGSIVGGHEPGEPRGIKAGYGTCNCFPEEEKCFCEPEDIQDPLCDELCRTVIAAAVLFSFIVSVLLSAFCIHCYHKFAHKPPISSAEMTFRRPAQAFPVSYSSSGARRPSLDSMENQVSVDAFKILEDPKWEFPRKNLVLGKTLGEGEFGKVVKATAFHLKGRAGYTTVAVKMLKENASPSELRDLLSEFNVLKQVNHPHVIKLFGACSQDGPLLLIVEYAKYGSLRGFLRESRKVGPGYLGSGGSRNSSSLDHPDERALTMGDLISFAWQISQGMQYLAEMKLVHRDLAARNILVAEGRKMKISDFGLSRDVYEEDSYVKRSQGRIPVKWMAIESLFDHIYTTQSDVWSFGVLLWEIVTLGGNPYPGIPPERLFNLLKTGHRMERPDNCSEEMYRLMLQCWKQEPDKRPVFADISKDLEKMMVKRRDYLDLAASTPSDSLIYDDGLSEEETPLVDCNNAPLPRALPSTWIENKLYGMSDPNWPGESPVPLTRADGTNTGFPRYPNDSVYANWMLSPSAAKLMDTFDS

Chain of Proto-oncogene tyrosine-protein kinase receptor Ret (Homo sapiens) (P07949 whole entry): as the sequence (P07949 whole entry Y791F) above, with F791Y counted along it
Chain of Tyrosine-protein kinase FRK (Homo sapiens) (P42685 whole entry): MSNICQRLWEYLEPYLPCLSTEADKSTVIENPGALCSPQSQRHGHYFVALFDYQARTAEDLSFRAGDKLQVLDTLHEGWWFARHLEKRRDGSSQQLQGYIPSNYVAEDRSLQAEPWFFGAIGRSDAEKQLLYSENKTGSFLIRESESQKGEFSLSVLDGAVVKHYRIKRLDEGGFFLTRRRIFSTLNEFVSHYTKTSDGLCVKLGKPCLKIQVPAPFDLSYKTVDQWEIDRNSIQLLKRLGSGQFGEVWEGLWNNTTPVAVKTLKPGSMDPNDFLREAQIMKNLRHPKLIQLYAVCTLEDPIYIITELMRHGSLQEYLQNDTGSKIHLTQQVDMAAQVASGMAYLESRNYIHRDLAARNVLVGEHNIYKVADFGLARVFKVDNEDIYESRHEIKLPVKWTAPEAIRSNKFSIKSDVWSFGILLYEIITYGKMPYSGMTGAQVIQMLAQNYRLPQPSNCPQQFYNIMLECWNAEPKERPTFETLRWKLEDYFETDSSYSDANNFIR
Chain of Platelet-derived growth factor receptor beta (Homo sapiens) (P09619 whole entry): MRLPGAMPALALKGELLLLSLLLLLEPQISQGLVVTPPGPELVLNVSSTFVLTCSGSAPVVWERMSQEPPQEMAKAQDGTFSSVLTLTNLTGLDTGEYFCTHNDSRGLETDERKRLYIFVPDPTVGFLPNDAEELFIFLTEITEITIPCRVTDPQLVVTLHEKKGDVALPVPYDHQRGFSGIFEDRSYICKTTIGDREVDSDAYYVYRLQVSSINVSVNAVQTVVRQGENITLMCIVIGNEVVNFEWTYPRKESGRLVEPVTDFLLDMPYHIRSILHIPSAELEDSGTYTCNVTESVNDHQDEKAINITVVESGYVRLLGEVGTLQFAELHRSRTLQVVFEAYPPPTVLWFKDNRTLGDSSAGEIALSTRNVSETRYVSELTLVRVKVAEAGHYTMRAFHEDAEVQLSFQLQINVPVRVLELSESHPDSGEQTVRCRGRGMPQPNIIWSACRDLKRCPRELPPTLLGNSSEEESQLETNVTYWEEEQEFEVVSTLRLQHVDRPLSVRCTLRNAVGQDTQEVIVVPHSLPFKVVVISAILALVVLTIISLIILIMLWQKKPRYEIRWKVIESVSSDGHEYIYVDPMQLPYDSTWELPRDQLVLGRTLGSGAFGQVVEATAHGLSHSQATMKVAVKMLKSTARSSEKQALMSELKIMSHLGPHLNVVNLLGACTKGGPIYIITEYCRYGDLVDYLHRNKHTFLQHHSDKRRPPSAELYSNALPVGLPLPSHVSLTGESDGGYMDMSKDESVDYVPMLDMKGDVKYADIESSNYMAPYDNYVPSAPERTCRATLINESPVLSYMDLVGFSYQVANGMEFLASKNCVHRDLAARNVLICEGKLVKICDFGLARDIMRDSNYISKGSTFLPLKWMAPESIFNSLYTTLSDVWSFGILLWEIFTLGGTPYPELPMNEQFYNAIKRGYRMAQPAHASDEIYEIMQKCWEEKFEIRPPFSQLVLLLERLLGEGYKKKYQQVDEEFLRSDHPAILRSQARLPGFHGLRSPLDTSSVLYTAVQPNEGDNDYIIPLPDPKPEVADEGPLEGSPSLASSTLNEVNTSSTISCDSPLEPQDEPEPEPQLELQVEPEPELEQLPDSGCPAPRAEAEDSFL
Chain of Proto-oncogene tyrosine-protein kinase receptor Ret (Homo sapiens), P07949 [V804L] (P07949 whole entry V804L): as the sequence (P07949 whole entry Y791F) above, with F791Y, V804L counted along it
Chain of Protein-tyrosine kinase 2-beta (Homo sapiens) (Q14289 whole entry, looked up): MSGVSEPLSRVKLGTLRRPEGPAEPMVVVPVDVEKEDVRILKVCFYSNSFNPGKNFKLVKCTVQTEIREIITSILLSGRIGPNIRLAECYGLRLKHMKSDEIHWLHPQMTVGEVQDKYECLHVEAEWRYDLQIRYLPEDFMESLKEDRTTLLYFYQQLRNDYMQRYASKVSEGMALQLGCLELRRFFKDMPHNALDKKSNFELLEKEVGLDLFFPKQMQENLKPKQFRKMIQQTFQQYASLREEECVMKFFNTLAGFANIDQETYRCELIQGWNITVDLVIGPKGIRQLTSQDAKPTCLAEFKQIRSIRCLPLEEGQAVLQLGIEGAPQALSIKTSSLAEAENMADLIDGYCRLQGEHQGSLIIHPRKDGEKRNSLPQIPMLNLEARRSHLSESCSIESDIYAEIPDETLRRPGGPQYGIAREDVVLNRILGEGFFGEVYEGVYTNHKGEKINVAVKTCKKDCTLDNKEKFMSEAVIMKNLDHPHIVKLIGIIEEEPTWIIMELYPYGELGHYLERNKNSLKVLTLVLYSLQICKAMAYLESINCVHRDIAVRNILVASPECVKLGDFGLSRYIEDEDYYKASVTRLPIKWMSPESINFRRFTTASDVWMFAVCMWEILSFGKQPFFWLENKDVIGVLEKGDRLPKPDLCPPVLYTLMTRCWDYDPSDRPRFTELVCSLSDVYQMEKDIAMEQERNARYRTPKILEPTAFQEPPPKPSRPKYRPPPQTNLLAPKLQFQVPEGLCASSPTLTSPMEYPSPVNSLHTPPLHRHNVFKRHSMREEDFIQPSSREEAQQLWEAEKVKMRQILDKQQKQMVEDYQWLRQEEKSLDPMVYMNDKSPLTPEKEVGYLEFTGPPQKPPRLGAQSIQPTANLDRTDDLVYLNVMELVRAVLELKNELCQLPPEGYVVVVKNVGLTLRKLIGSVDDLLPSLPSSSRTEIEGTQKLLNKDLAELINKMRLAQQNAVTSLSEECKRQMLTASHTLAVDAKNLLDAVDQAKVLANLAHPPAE

SMILES	inhibition [1]	inhibition [2]	inhibition [3]	inhibition [4]	inhibition [5]	inhibition [6]	inhibition [7]	inhibition [8]	inhibition [9]	inhibition [10]
CCn1c(-c2nonc2N)nc2c(C#CC(C)(C)O)ncc(OCC3CCNCC3)c21	44.6%	1.13%	1.21%	9.34%	29.7%	6.89%	26.3%	6.2%	28.5%	5.3%
Cc1cc(-c2ccco2)cc(C)c1/C=C/c1cncc(-c2nn[nH]n2)c1	2.67%	-0.44%	-0.05%	1.24%	0%	1.88%	3.21%	8.81%	1.72%	2.21%
NC(=O)c1sc(-n2cnc3cc(C(F)(F)F)ccc32)cc1OCc1ccccc1Br	5.82%	0.62%	-0.62%	3.52%	-2.94%	5.91%	2.23%	1.83%	11.6%	2.29%
NS(=O)(=O)c1ccc(N/C=C2\C(=O)Nc3ccc4ncsc4c32)cc1	86.8%	2.34%	3.93%	7.28%	43.6%	30.4%	71.3%	47.3%	73.9%	30.5%
CCn1c(-c2nonc2N)nc2c(C#CC(C)(C)O)nc(O[C@@H](CN)c3ccccc3)cc21	79.5%	-0.39%	0.63%	27%	80.1%	41.7%	90%	9.12%	47.7%	41.8%
NS(=O)(=O)c1ccc(-c2ccc3c(NC(=O)C4CC4)n[nH]c3c2)cc1	5.87%	1.62%	1.3%	6.65%	5.61%	3%	8.48%	2.82%	4.4%	3.34%
COc1cc2c(cc1Nc1nc(Nc3ccsc3C(N)=O)c3cc[nH]c3n1)N(C(=O)CN(C)C)CCC2	33.9%	1.91%	8.84%	77.8%	95.6%	11.9%	14.2%	2.29%	13.6%	1.79%
COc1cccc(-n2ncc3c(N/N=C/c4ccncc4)ncnc32)c1	81.2%	2.72%	5.75%	11.5%	16.5%	9.73%	50.3%	7.23%	31.1%	18.4%
COc1cccc(COc2cc(-n3cnc4ccccc43)sc2C(N)=O)c1	8.32%	0%	0.01%	-3.42%	-2.02%	0.11%	7.33%	0.81%	0.07%	0.47%
Fc1ccc(-c2ncn(C3CCNCC3)c2-c2ccnc(Oc3ccccc3)n2)cc1	5.68%	1.48%	1.29%	4.92%	6.66%	3.19%	7.03%	1.33%	5.85%	1.85%
CCn1c(-c2nonc2N)nc2c(C#CCN)ncc(OCCCN)c21	25.5%	-0.39%	-0.01%	-5.89%	8.44%	3.26%	4.11%	6.12%	9.27%	1.83%
COc1cc(C=NNc2ncnc3c2cnn3Cc2ccccc2)ccc1O	26.4%	0.54%	1.85%	-6.73%	-1.9%	7.87%	46.3%	1.82%	11.1%	7.69%
CCn1c(-c2nonc2N)nc2c(C#CC(C)(C)O)ncc(OC[C@@H]3CCCN3)c21	47.2%	-0.88%	0.68%	1.89%	23%	3.87%	25.2%	0.45%	2.53%	3%
Nc1nonc1-c1nc2cnccc2n1C1CCCCC1	26.4%	0.25%	0.75%	-7.07%	-8.39%	3.59%	9.55%	5.85%	19.5%	2.08%
